# Screen size: about 2,000 compounds; about 110 (5.5%) showed an effect of 50% or more. The full list was thinned out, with strong results kept by preference.
# Biological target: Genome polyprotein (dengue virus type 2) (UniProt P29990)
# [1] = Thailand/16681/1984, Concentration 25.0 uM, Number of replicates 1.0
smiles,measurement,setting,value
Cc1cc(CO)c2cccc(Cc3cccc(C(=O)Nc4cccc(C(N)=O)c4)c3)c2n1,inhibition,"Thailand/16681/1984, Concentration 49.95 uM, Number of replicates 2.0, Standard deviation 0.8487279472032775 %",0.063%
same,inhibition,"Thailand/16681/1984, Concentration 99.9 uM, Number of replicates 2.0, Standard deviation 0.25943340872226184 %",4.4%
Cc1cc(CO)c2cccc(Cc3cccc(C(=O)Nc4nonc4C(N)=O)c3)c2n1,inhibition,"Thailand/16681/1984, Concentration 49.95 uM, Number of replicates 2.0, Standard deviation 1.9942580477177279 %",23.4%
same,inhibition,"Thailand/16681/1984, Concentration 99.9 uM, Number of replicates 2.0, Standard deviation 1.5142007227316114 %",73%
O=Cc1ccc(N2CCC(C(=O)NCc3ccc(C(F)(F)F)nc3)CC2)cc1,inhibition,[1],14.9%
CC(C)(CO)NC(=O)c1cc(Cl)cc(OCc2ccccn2)c1,inhibition,"Thailand/16681/1984, Concentration 49.5 uM, Number of replicates 2.0, Standard deviation 3.9117339361958243 %",-3.57%
same,inhibition,"Thailand/16681/1984, Concentration 99.01 uM, Number of replicates 2.0, Standard deviation 3.9139588683287148 %",-3.56%
same,inhibition,"Thailand/16681/1984, Concentration 198.0 uM, Number of replicates 2.0, Standard deviation 3.978479645326132 %",-2.33%
O=Cc1ccc(N2CCC(C(=O)N3CCS[C@H]3c3ccc([N+](=O)[O-])cc3)CC2)cc1,inhibition,[1],10.8%
CNC(=O)c1cc(Cl)ccc1NS(=O)(=O)c1ccc(Cn2cncn2)cc1,inhibition,"Thailand/16681/1984, Concentration 49.5 uM, Number of replicates 2.0, Standard deviation 0.7766096317793165 %",-1.89%
same,inhibition,"Thailand/16681/1984, Concentration 99.01 uM, Number of replicates 2.0, Standard deviation 1.2995063622910579 %",-0.333%
same,inhibition,"Thailand/16681/1984, Concentration 198.0 uM, Number of replicates 2.0, Standard deviation 1.6197418261994996 %",2.7%
CS(=O)(=O)N1CCC(NC(=O)C2CCN(c3ccc(C=O)cc3)CC2)CC1,inhibition,[1],12%
O=Cc1ccc(N2CCC(C(=O)Nc3ncnc(Cl)c3Cl)CC2)cc1,inhibition,[1],10.5%
C=CCN(Cc1cccc(OC)c1)C(=O)C1CCN(c2ccc(C=O)cc2)CC1,inhibition,[1],13.3%
Cc1ccc(NC(=O)C2CCN(c3ccc(C=O)cc3)CC2)cc1I,inhibition,[1],9.87%
Cc1cc(CO)c2cccc(Cc3ccccc3NC(=O)Cc3nnc(C)[nH]3)c2n1,inhibition,"Thailand/16681/1984, Concentration 49.95 uM, Number of replicates 2.0, Standard deviation 1.0489246346930539 %",2.09%
same,inhibition,"Thailand/16681/1984, Concentration 99.9 uM, Number of replicates 2.0, Standard deviation 0.8121374020252716 %",10.7%
O=Cc1ccc(N2CCC(C(=O)NCc3ccc(-c4ccccn4)cc3)CC2)cc1,inhibition,[1],6.55%
CC(=O)N[C@@H](CCCN)C(=O)Nc1ccccc1Cc1cccc2c(CO)cc(C)nc12,inhibition,"Thailand/16681/1984, Concentration 49.95 uM, Number of replicates 2.0, Standard deviation 1.2344771467866291 %",-4.07%
same,inhibition,"Thailand/16681/1984, Concentration 99.9 uM, Number of replicates 2.0, Standard deviation 0.6037374205287288 %",4.36%
CC(=O)N[C@@H](Cc1ccc(CN)cc1)C(=O)Nc1cccc2c(CO)cc(C)nc12,inhibition,"Thailand/16681/1984, Concentration 49.95 uM, Number of replicates 2.0, Standard deviation 0.08390662036506401 %",24.9%
same,inhibition,"Thailand/16681/1984, Concentration 99.9 uM, Number of replicates 2.0, Standard deviation 0.3339864632910001 %",96.3%
CC(=O)N[C@@H](CCCCN)C(=O)Nc1ccccc1Cc1cccc2c(CO)cc(C)nc12,inhibition,"Thailand/16681/1984, Concentration 49.95 uM, Number of replicates 2.0, Standard deviation 0.842601818478522 %",-5.54%
same,inhibition,"Thailand/16681/1984, Concentration 99.9 uM, Number of replicates 2.0, Standard deviation 0.16339684106206548 %",1.8%
CC(=O)N[C@@H](CCCCN)C(=O)Nc1cccc2c(CO)cc(C)nc12,inhibition,"Thailand/16681/1984, Concentration 49.95 uM, Number of replicates 2.0, Standard deviation 0.7189645441339965 %",35.5%
same,inhibition,"Thailand/16681/1984, Concentration 99.9 uM, Number of replicates 2.0, Standard deviation 0.1513618084697797 %",97.4%
CC(=O)N[C@@H](Cc1ccc(O)cc1)C(=O)Nc1cccc2c(CO)cc(C)nc12,inhibition,"Thailand/16681/1984, Concentration 49.95 uM, Number of replicates 2.0, Standard deviation 2.4752459751189644 %",-9.17%
same,inhibition,"Thailand/16681/1984, Concentration 99.9 uM, Number of replicates 2.0, Standard deviation 3.123465853915667 %",-9.54%
CC(=O)N[C@@H](CCCN)C(=O)Nc1cccc2c(CO)cc(C)nc12,inhibition,"Thailand/16681/1984, Concentration 99.9 uM, Number of replicates 2.0, Standard deviation 2.7664513641226787 %",9.57%
Cn1cc(NC(=O)c2ccccc2C(F)(F)F)c(-c2ccc(F)nc2)n1,inhibition,"Thailand/16681/1984, Concentration 49.5 uM, Number of replicates 2.0, Standard deviation 3.6499634215033607 %",-3.01%
same,inhibition,"Thailand/16681/1984, Concentration 99.01 uM, Number of replicates 2.0, Standard deviation 1.5811035342397435 %",-2.37%
same,inhibition,"Thailand/16681/1984, Concentration 198.0 uM, Number of replicates 2.0, Standard deviation 0.8634737807980869 %",-2.26%
O=Cc1ccc(N2CCC(C(=O)Nc3c(Cl)cncc3Cl)CC2)cc1,inhibition,[1],12.4%
Cc1cc(CO)c2cccc(Cc3ccccc3C(=O)NC[C@H](C)O)c2n1,inhibition,"Thailand/16681/1984, Concentration 49.95 uM, Number of replicates 2.0, Standard deviation 0.37872955767016525 %",-3.03%
same,inhibition,"Thailand/16681/1984, Concentration 99.9 uM, Number of replicates 2.0, Standard deviation 0.20409716758521712 %",0.577%
Cc1cc(CO)c2cccc(Cc3cccc(C(=O)NC[C@H](C)O)c3)c2n1,inhibition,"Thailand/16681/1984, Concentration 49.95 uM, Number of replicates 2.0, Standard deviation 1.3417230059830858 %",-6.96%
same,inhibition,"Thailand/16681/1984, Concentration 99.9 uM, Number of replicates 2.0, Standard deviation 0.8544771145149516 %",-2.86%
Cc1cc(CO)c2cccc(Cc3ccccc3C(=O)NCC(=O)O)c2n1,inhibition,"Thailand/16681/1984, Concentration 49.95 uM, Number of replicates 2.0, Standard deviation 0.8422599232434016 %",38.5%
same,inhibition,"Thailand/16681/1984, Concentration 99.9 uM, Number of replicates 2.0, Standard deviation 0.5627042603428867 %",64.9%
Cc1cc(CO)c2cccc(Cc3ccccc3C(=O)NCC(N)=O)c2n1,inhibition,"Thailand/16681/1984, Concentration 49.95 uM, Number of replicates 2.0, Standard deviation 0.5253345885233084 %",1.79%
same,inhibition,"Thailand/16681/1984, Concentration 99.9 uM, Number of replicates 2.0, Standard deviation 0.6122918820772879 %",9.88%
